Results on 22 compounds are retold here after the supplement of paper PMC4954754.

Each structure is given as a SMILES string. ± gives the uncertainty stated by the source.

This test relates to HEK293T-Rex ERSE-FLuc. The test can be described thus: ERSE-FLuc reporter activation, triplicate confirmation, relative to 500 nM thapsigargin (% of thapsigargin); higher = stronger ATF6/ERSE reporter activation. To be noted: 6.8 µM; 18 h; screen: confirmation. The protocol: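 HEK293T-Rex cells stably expressing the ERSE-firefly luciferase (BiP promoter, ATF6-preferring) or XBP1-splicing Renilla luciferase (IRE1/XBP1s) reporter, 1536-well plates, compound at 6.8 µM for 18 hr at 37 °C; luminescence read […] and expressed as % activation = 100*(compound - median DMSO)/(median 500 nM thapsigargin - median DMSO). Primary screen was single-pass; confirmation screen in triplicate (mean ± SD).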
Take `O=C(Nc1ccc2nc(NC(=O)C3CCCCC3)sc2c1)C1CCCCC1`: the ERSE-FLuc reporter activation was found to be 26.5 ± 4.1.
Under `Oc1ccc(-c2cnc3c(Nc4ccc5[nH]ccc5c4)nccn23)cc1` stands 35.7 ± 5.6; under `Cc1ccc(O)c(N/C=C/C(=O)c2ccc(F)cc2)c1`, 140 ± 17; under `O=C(NCCc1ccccc1)c1cc(-c2cccs2)on1`, 34.5 ± 3.6.
Under `O=[N+]([O-])c1ccc2nc(/C=C/c3ccccc3)[nH]c2c1` stands 25.2 ± 1.7.
The figure for `O=c1/c(=C/c2ccc(O)c(O)c2)sc2nc3ccccc3n12` is 37.5 ± 3.7; for `COCCNC(=O)c1cc(-c2cccs2)on1` it is 27.4 ± 2.4; for `Oc1ccc(-c2csc3nc(-c4ccccc4)nn23)c(O)c1` it is 33.9 ± 2.6.
Regarding `CCOc1cccc(C(=O)Nc2ccc(Br)cn2)c1`, the ERSE-FLuc reporter activation was 26 ± 3.3.
The figure for `COc1ccc(-c2csc(N(CC3CCCO3)C(=O)CCl)n2)cc1` (configuration not stated) is 25.3 ± 4.3; for `COc1cccc(Nc2nc(-c3ccc(OC)c(F)c3)cs2)c1` it is 25.2 ± 4.3.
Under `Nc1nc(Nc2ccc(Cl)cc2)nc2ccccc12` stands 30.7 ± 5.2.
The figure for `CCCNc1ccnc(N2CCc3ccccc3C2)n1` is 25.7 ± 11.
`COC(=O)c1c(NC(=O)CCl)sc(C(=O)Nc2cccc([N+](=O)[O-])c2)c1C` gave an ERSE-FLuc reporter activation of 37.6 ± 7.8.
The figure for `CC(C)c1ccc(NC(=O)/C=C/c2ccco2)cc1` is 26.6 ± 5.9; for `O=C(N/N=C/c1cccc(Cl)c1Cl)c1ccccc1O` it is 25.3 ± 1.4.
The figure for `Nc1ccc2nc(/C=C/c3ccccc3)[nH]c2c1` is 36.7 ± 5.2.
Under `Cc1cc(C)nc(/N=C(\N)Nc2ccc(OCc3ccccc3)cc2)n1` stands 53.1 ± 14.
As for `COc1ccc(/C=C(\C#N)c2nc3ccccc3n2C)cc1`, the ERSE-FLuc reporter activation was determined as 38.1 ± 7.2.
Under `O=C(N/N=C/c1cccc(O)c1O)c1ccccn1` stands 37.9 ± 9.1.
Under `CCc1cc2c(=O)c(-c3ccc4c(c3)OCCO4)coc2cc1OC` stands 34.7 ± 3.1; under `Cc1ccc(O)c(NC(=O)c2cc(-c3cccnc3)on2)c1`, 70 ± 3.2.
